# Screening data as filed in PubChem BioAssay.
# This is a sample that favours compounds with a hit; in the whole collection about 7.4% have one here.
# FLuc counter: counter-screen for miR-21 project: firefly luciferase inhibitors or activators. purified FLuc, Km substrates, luminescence inhibition. 360,000 compounds, 6.9% hits. Potency, µM (series often up to 57.5 µM), inactives show at the top dose activity change, negative = inhibition, most hits filed as inhibitors. P08659. AID 588342;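 further: plate controls were vehicle for no effect and reference inhibitor for full effect; nearly all actives have a fitted effect of over 55% in size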
# Target sequence (P08659 whole entry, looked up): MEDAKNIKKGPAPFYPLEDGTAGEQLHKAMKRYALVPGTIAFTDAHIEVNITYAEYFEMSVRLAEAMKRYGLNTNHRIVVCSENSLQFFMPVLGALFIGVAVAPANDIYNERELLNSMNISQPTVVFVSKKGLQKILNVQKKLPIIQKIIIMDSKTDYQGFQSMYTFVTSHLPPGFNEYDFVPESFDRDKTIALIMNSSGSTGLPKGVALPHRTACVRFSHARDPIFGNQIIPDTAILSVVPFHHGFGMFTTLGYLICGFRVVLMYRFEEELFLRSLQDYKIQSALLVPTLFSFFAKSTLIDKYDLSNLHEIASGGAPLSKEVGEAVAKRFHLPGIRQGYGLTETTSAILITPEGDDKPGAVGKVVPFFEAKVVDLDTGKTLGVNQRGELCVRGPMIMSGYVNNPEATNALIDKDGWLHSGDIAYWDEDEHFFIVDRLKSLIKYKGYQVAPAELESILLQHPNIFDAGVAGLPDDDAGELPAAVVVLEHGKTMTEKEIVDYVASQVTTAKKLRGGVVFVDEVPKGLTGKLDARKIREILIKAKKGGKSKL
#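 Biochemical qHTS of compounds, final roughly 60 µM downward over six points, against 10 nM purified firefly luciferase using Km concentrations of substrates (10 uM D-luciferin, 10 uM ATP) in Tris acetate pH 7.5 buffer; luminescence output.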
# SMN2 splice up: SMN2 splice variant enhancement; 210,000 compounds, 2.8% hits; Potency, µM (series often up to 46.1 µM), without a hit: top-dose activity change, positive = activation, usual class: activators; AID 1458; HEK293 SMN2-luciferase splicing reporter, luminescence, 30-36 h; further: % of control where 0% means no effect; nearly all actives have a fitted effect of over 55% in size
#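 qHTS luciferase splicing reporter: luminescence rises when SMN2 exon 7 is included in transfected HEK293 cells. Compound exposure lasted 30-36 h at 37C, with 4.5 mM final sodium butyrate as control, followed by a ONE-Glo read.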
# Rab9 promoter act: Rab9 promoter activation; Huh7 Rab9 promoter-luciferase reporter, luminescence, 24 h; Potency, µM (top dose mostly 9.22 µM), without a hit: top-dose activation, negative = inhibition, usual class: activators; 320,000 compounds, 2.8% hits; AID 485297; further: % of control where 0% means no effect; nearly all actives have a fitted effect of over 60% in size
#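 Rab9 promoter-driven luciferase in stably transfected Huh7 cells; 1500 cells/well rested 2 h, exposed to compound in DMSO for 24 h at 37 °C, 5% CO2. Luminescence read 10 min after adding luciferase reagent at ambient temperature.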
# NPC1 promoter act: activators of NPC1 promoter | Huh7 NPC1 promoter luciferase reporter, 24 h | Potency, µM (highest dose often 9.22 µM), for the others: top-dose activation, hits mostly activators | 320,000 compounds, 2.4% hits; further: % of control where 0% means no effect; nearly all actives have a fitted effect of over 60% in size
#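 Luminescence read-out of NPC1 promoter-driven luciferase in stably transfected Huh7 cells; compounds delivered in DMSO and left 24 h at 37C, 5% CO2, qHTS titration format.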
# ELG1 genotox: induces genotoxicity in HEK293T cells with luciferase-tagged ELG1 | HEK293T ELG1-luciferase reporter, luminescence, 16 h | Potency, µM (top dose mostly 46 µM), for inactives: at the highest dose activity change, positive = activation, hits mostly activators | 330,000 compounds, 1.3% hits | AID 504466; further: % of control where 0% means no effect; nearly all actives have a fitted effect of over 60% in size
#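 DMSO vehicle served as control against compound-treated ELG1-luciferase HEK293T cells; exposure lasted 16 hr at 37 °C and 5% CO2, followed by ONE-Glo luminescence detection after 30 min.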
# Active calls of the source: *; ? = inconclusive; · = no result given; [ ] = remark or other dose. The call rests on the fitted dose curve; in most records, active means well fitted curve in the direction sought with a large enough effect; inconclusive means small, poorly fitted or top-dose-only effect, or another doubt; inactive means no such curve, though single readings can be large; an effect the other way counts as inactive or inconclusive. Potency means the concentration at half of the fitted maximal effect.
SMILES,FLuc counter,SMN2 splice up,Rab9 promoter act,NPC1 promoter act,ELG1 genotox
Cc1nc2c(-c3ccccc3)cnn2c(N)c1-c1ccccc1,0.21µM*,·,16%,?,?
Cc1ccccc1-c1noc(-c2ccc(Cl)cc2)n1,1.1µM*,11µM*,2.8µM*,4µM*,?
COc1ccc(/C=N/Nc2ccccc2C(=O)O)cc1Cn1cc([N+](=O)[O-])cn1,19µM*,·,22%,27%,12%
COc1ccc2oc(C(=O)NCC3CCCO3)c(C)c2c1 (stereo not drawn),13µM*,·,4µM*,?,?
CC(C)(C)NCc1cccn1-c1sc2c(c1C#N)CCCC2,2%,-16%,0%,0%,-5%
CCCCNC(=O)CSc1nc2nc(C)c(Cc3ccccc3C)c(C)n2n1,0%,8%,·,·,·
CCn1ccc(C(=O)NC2=NCCS2)n1,-16%,44%,15%,-2%,6%
CC(=O)c1ccc(NC(=O)CCc2c(C)nn(-c3ccc(N4CCCCC4)nn3)c2C)cc1,8.5µM*,·,·,·,·
NC(=NCc1ccccc1)NC(=O)c1nc(Cl)c(N)nc1N,·,-6%,7%[46.1 µM],?,·
O=C(N=Nc1c(O)[nH]c2ccc([N+](=O)[O-])cc12)c1ccccc1Cl,-16%,·,8%,14%,0%
CCC(=O)N1CCc2cc(-c3csc(NC(=O)c4ccco4)n3)ccc21,?,·,22%,18%,-15%
CCN(CC)c1ccc(C(=O)NN)cc1,-4%,-5%,-2%,-3%,10%
CCN(CC)S(=O)(=O)c1ccc(NC(=O)CCc2c(C)nc3cc(-c4ccc(Cl)cc4)nn3c2C)cc1,?,0%,·,·,·
COc1ccc(C(=O)Nc2noc3ccccc23)cc1,0.24µM*,?,·,·,·
CCc1ccc(C(=O)Nc2cccc(-c3nc4cc(C(C)C)ccc4o3)c2)cc1,2.7µM*,-5%,·,·,·
NC(=O)c1ccc(NC(=O)c2cnc3ccccc3n2)cc1,?,·,2.5µM*,?,?
COc1ccc(Cn2c(SCc3ccc(C(=O)NCc4ccccc4F)cc3)nc3cccnc32)cc1,-19%,-15%,·,·,·
Cn1c2ccccc2c2cc(/C=N/NC(=O)c3ccc(O)cc3O)ccc21,?,·,6%,0%,-3%
N/C(Cc1ccc(Cl)cc1Cl)=N\OC(=O)Cc1cccs1,5.4µM*,15%,-3%,10%,12%
O=C(/C=C/c1ccccc1Cl)OCC(=O)c1ccc[nH]1,9.5µM*,·,2%,11%,6%
CCOc1ccc(NC(=O)c2sc3nc4c(cc3c2N)CN(Cc2ccccc2)CC4)cc1,-3%,-13%,·,·,·
COc1ccc2oc(=O)c(-c3csc(Nc4ccc(O)cc4)n3)cc2c1,3µM*,?,14%,0%,-1%
Nc1cc(N)nc(SCCc2ccccc2)n1,?,·,16%,22%,?
O=C(c1cc(COc2ccc(F)cc2Cl)on1)N1C[C@H]2CC[C@H]1C2,13µM*,·,2.8µM*,?,?
CCOC(=O)C1CCCN(C(=O)c2ccc3c(c2)N(Cc2ccccc2F)C(=O)c2ccccc2S3=O)C1 (stereo not drawn),1%,2%,·,·,·
SMILES,FLuc counter,SMN2 splice up,Rab9 promoter act,NPC1 promoter act,ELG1 genotox
COc1ccc(C(=O)Nc2ccc(C(F)(F)F)n(C)c2=O)cc1,?,14µM*,2.2µM*,2.8µM*,?
CCn1nc(C(=O)OCC(=O)NCC(C)C)c2ccccc2c1=O,-2%,-4%,1%,-5%,3%
COc1ccc(Cn2c(C(=O)O)c(CNCc3ccc(SC)cc3)c3ccc(OC)cc32)cc1,-3%,·,·,·,·
Clc1ccccc1/C=N/Nc1cc(N2CCOCC2)ncn1,?,·,?,?,14%
CCc1ccc(NC(=O)CCNS(=O)(=O)c2ccc3c(c2)CCCC(=O)N3)cc1,8%,·,·,·,·
COc1ccc(CSc2nc3ccccc3[nH]2)cc1,1.5µM*,?,0.5µM*,0.4µM*,?
Cc1ccc(C(=O)/C=C/NCc2ccc(F)cc2)cc1,17µM*,29%,5%,-3%,10%
O=C(O)c1ccccc1C(=O)Nc1ccc(-c2csc(-c3ccccc3)n2)cc1,17µM*,72%,20%,5%,?
Cc1ccc(CSCc2nc3ccccc3[nH]2)cc1,?,-17%,4%,10%,-2%
COc1ccc(NC(=O)c2ccc3oc(=O)c(S(=O)(=O)c4ccc(C)cc4)cc3c2)cc1OC,-1%,-4%,·,·,·
O=C(Nc1ccc2c(c1)OCO2)C1CC(c2ccccc2Cl)=NO1 (stereo not drawn),2%[2.3 µM],15%,2.5µM*,?,?
CCN(CC)CCNC(=O)c1ccc2c(=O)n3nc(Nc4ccccc4)sc3nc2c1,-14%,·,·,·,·
c1ccc2sc(NCC3CCCO3)nc2c1 (stereo not drawn),21µM*,10µM*,1.4µM*,2.2µM*,?
Cc1ccc(NC(=O)CSc2nnc(NC(=O)C3CC3)s2)cc1,0%,·,4%,1%,?
COc1cccc(/C=N/NC(=O)c2nnn(-c3nonc3N)c2-c2cccs2)c1,?,·,1%,8%,-5%
Cc1cc(C)cc(C(=O)Nc2cc3c4c(c2)CC(=O)N4CCC3)c1,7%,·,-4%,-6%,3%
CC(=O)c1ccc(NC(=O)COC(=O)c2ccccc2N=Nc2ccc(N(C)C)cc2)cc1,5.4µM*,?,12%,1%,-3%
c1ccc(-c2c3ccccc3nc3[nH]c4ccccc4c23)cc1,-22%,-19%,-2%,0%,2%
CCCCNC(=O)CSc1nc2ccccc2nc1Cc1ccc(Cl)cc1,-1%,·,·,·,·
CCOC(=O)CN(C(=O)CNC(=O)c1cccs1)C(C(=O)NC1CCCC1)c1ccncc1 (stereo not drawn),0%,-8%,1%,1%,-2%
O=C1CC(c2ccccc2)CC(O)=C1C=Nc1ccccc1 (stereo not drawn),17µM*,-4%,1%,-4%,0%
Cc1ccccc1NC(=O)Nc1ccc2c(c1)CCC2,2.4µM*,·,2.5µM*,2.8µM*,?
O=C(COC(=O)c1cnccn1)c1ccc(C2CCCCC2)cc1,2.4µM*,·,2%,-1%,0%
COc1ccc(C(=O)Nc2ccc(N3CCN(C)CC3)cc2)cc1OC,17µM*,·,?,?,?
Cc1ccc(NC(=O)CN(C)C(=O)CNC(=O)c2sc3ccccc3c2Cl)cc1,2.7µM*,·,25%,?,16µM*
SMILES,FLuc counter,SMN2 splice up,Rab9 promoter act,NPC1 promoter act,ELG1 genotox
Cc1ccccc1N1CC(c2nnc(NC(=O)c3ccco3)s2)CC1=O (stereo not drawn),-18%,·,·,·,·
Cc1ccccc1OCC(=O)O/N=C(\N)Cc1cccs1,12µM*,-24%,1%,13%,-2%
O=Cc1ccc(OCc2ccc3ccccc3c2)cc1,5.4µM*,·,?,15%,?
Cc1ccc(OCC(=O)Nc2ccc(S(=O)(=O)Nc3ncccn3)cc2)c(C(C)(C)C)c1,?,-1%,·,·,·
COc1ccc(-c2nnc(SCc3ccccn3)n2C)cc1,?,23%,?,24%,?
O=C(NC(=S)Nc1ccccc1Br)C1CCCC1,19µM*,·,15%,?,?
